Bioassay records: PubChem, National Center for Advancing Translational Sciences (NCATS)
Shown are actives, neighbours in structure and some others; about 18% of the full set was active somewhere.
IL-1B inflam inh: inflammasome signaling inhibition, IL-1 beta readout. THP-1 LPS/ATP IL-1B secretion, AlphaLISA, 16 h; active compounds read low. activity change, % at 57.5 µM. 4.7% of 360,000 active. AID 743279; in the data active = activity change below about -50%; inconclusive = mostly about -30% to -49%
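Secreted IL-1B measured by AlphaLISA bead assay after 16 h compound exposure of THP-1 cells; compounds (final up to 57.5 uM) added 1 h before LPS (250 ng/mL) and ATP (1.25 mM) stimulation; lower signal means less secretion.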
LDHA inh: blocks human lactate dehydrogenase A | P00338 | purified LDHA, NADH/diaphorase-resazurin fluorescence; active compounds read low | activity change, % (values are at about 110 or 230 µM) | 0.15% of 480,000 active; in the data active = activity change below about -30%; inconclusive = mostly about -25% to -30%;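 note: plate controls were DMSO wells for no effect and wells without enzyme for full effect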
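Human LDH5 (2 nM) was incubated with 0.06 mM NADH and 0.2 mM pyruvate for 5 min at room temperature in Tris pH 7.4. Remaining NADH was coupled through diaphorase/resazurin, and resorufin fluorescence was read at 0 and 20 min.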
RORg inh: blocks mouse ROR gamma transcriptional activity | P51450 | Drosophila S2 Gal4-RORgamma UAS-luciferase reporter, 20 h | Potency, µM (titrated, usually from 53.6 µM), for inactives: at the highest dose activity change, negative = inhibition, hits mostly inhibitors | 5.4% of 310,000 active | AID 2551; note: potency is the fitted concentration of half-maximal effect; nearly all actives have a fitted effect of over 60% in size
Target sequence (P51450 whole entry, looked up, the tested form may be a part): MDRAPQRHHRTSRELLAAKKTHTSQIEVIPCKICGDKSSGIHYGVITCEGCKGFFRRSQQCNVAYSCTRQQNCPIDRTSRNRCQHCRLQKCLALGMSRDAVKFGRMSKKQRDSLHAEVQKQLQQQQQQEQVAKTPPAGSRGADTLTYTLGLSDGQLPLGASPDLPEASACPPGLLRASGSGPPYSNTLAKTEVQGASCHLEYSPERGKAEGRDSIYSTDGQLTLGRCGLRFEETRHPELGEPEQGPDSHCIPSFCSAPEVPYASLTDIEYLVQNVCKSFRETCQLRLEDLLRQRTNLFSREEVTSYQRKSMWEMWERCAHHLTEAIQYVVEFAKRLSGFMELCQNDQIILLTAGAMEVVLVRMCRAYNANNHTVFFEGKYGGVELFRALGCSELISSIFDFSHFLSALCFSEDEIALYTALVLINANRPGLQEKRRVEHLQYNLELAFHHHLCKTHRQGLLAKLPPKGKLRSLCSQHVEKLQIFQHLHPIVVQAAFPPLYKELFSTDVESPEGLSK
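Read-out: Photinus luciferase luminescence; inhibitors lower reporter signal. Insect Schneider cells with Gal4-ROR gamma fusion under metallothionein promoter, UAS reporter; 700 uM final copper sulfate induction, 20 hr, ambient temperature.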
DT40 TDP1 no CPT: qHTS for Inhibitors of human tyrosyl-DNA phosphodiesterase 1 (TDP1): qHTS in cells in absence of CPT; AID 686978, 2013; DT40 Tdp1-/- hTDP1 cells, no CPT, ATP luminescence, 48 h; Potency, µM (series often up to 46.2 µM), without a hit: at the top dose activity change, negative = growth inhibition, hits mostly inhibitors; 15% of 420,000 active; note: potency is the fitted concentration of half-maximal effect; nearly all actives have a fitted effect of over 55% in size
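Chicken DT40 Tdp1-/- cells complemented with human TDP1, screened without camptothecin (DMSO vehicle only), 400 cells/well. Compounds pin-transferred, cells incubated at 37 °C for at least 48 hr. Growth read as ATP-dependent luminescence (CellTiter-Glo, 30 min at RT).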
Gal4-VP16 FLuc: inhibits Gal4-VP16 luciferase reporter, ROR gamma counter-screen; Potency, µM (highest dose often 53.6 µM), for the others: at the highest dose activity, negative = inhibition, hits mostly inhibitors; 3.5% of 310,000 active; Drosophila S2 Gal4-VP16 UAS-luciferase, luminescence, 20 h;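 note: Gal4-VP16 expression switched on by copper sulfate through the metallothionein promoter; potency is the fitted concentration of half-maximal effect; nearly all actives have a fitted effect of over 50% in size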
DT40 TDP1 CPT: growth inhibition of DT40 Tdp1-/-;hTDP1 cells with camptothecin (screen for TDP1 inhibitors) | chicken DT40 Tdp1-/-;hTDP1 cells + 20 nM CPT, ATP luminescence, 48 h | Potency, µM (titrated, usually from 46.2 µM), for inactives: at the highest dose activity change, negative = growth inhibition, usual class: inhibitors | 12% of 420,000 active; note: potency is the fitted concentration of half-maximal effect; nearly all actives have a fitted effect of over 55% in size
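Chicken DT40 Tdp1-/- cells complemented with human TDP1, 400 cells/well, exposed to compounds plus 20 nM camptothecin for at least 48 h at 37 C; viability read as ATP content by CellTiter-Glo luminescence.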
* hit, by the source's call; i = inactive; ? = inconclusive; . = no result given; [ ] = another dose, or the depositor's remark. Unless noted, calls come from the whole dose curve; as a rule, active = well fitted curve in the direction sought with a large enough effect; inconclusive = small, poorly fitted or top-dose-only effect, or another doubt; inactive = no such curve, though single readings can be large; an effect the other way counts as inactive or inconclusive. Unless noted, % is set by controls: 0 for no effect and ±100 for the full control effect.

SMILES | IL-1B inflam inh | LDHA inh | RORg inh | DT40 TDP1 no CPT | Gal4-VP16 FLuc | DT40 TDP1 CPT
C=CCN=Cc1c(C)[nH]n(-c2ccccc2)c1=O | -9.7 | 0.5 | 26.1% | 5.3% | -6.5% | -1.7%
COc1ccc(N2CC(c3nc(-c4ccccn4)no3)CC2=O)cc1OC (stereo unspecified) | . | -4.4 | . | . | . | .
O=C(CSc1ccc(-c2ccc(F)cc2)nn1)N1CCCc2ccccc21 | 14.0 | -1.3 | 25.1% | ? | -7.5% | 16.4µM*
Cc1[nH]n(-c2ccccc2)c(=O)c1/C=N/N(c1ccccc1)c1ccccc1 | -9.6 | 1.9 | 5.62µM* | ? | ? | ?
Cc1ccc(NC(=O)Nc2ccccc2)nc1 | -25.2 | -3.1 | . | -7.3% | . | 9.3%
Cn1c(-c2ccc3c(c2)OCO3)cc(=O)c2ccccc21 | -5.8 | -15.3 | 21.3% | -11.0% | -19.1% | -22.7%
Cc1ccc(NC(=O)Nc2ccc3c(c2)OCO3)c(OC(F)F)c1 | i | -2.5 | -16.5% | -13.9% | 3.5% | -1.5%
CCN(CC)S(=O)(=O)c1cc(NC(=O)CN2CCN(c3ccccn3)CC2)ccc1C | 20.7 | 0.0 | ? | 23.1µM* | -15.5% | 13µM*
CC(Sc1nc2cc([N+](=O)[O-])ccc2n1-c1ccc(F)cc1)C(=O)NCc1ccc2c(c1)OCO2 (stereo unspecified) | -29.7 | 4.5 | 22.5%[10 µM] | 14.6µM* | ? | 16.4µM*
Cc1ccc(C)c(C(=O)COC(=O)c2cc([N+](=O)[O-])ccc2N2CCOCC2)c1 | -16.6 | -3.0 | . | ? | . | ?
CCN(CC)S(=O)(=O)c1cc(NC(=O)C(C)N2CCN(Cc3ccc4c(c3)OCO4)CC2)ccc1C (stereo unspecified) | -7.6 | 3.6 | 12.2% | 5.17µM* | 7.9% | 7.31µM*
Cc1cc(Cl)cc(C)c1OCCCCCn1ccnc1 | -91.2* | -0.5 | ? | ? | 17.8µM* | 18.4µM*
Cc1cc(NS(=O)(=O)c2ccc(NC(=O)c3oc4ccccc4c3C)cc2)nc(C)n1 | . | 2.6 | . | . | . | .
CCOc1ccc(N=C2SC(C(=O)Nc3ccccc3C#N)C(N)=C2C(=O)Nc2ccc(Cl)cc2)cc1 (stereo unspecified) | 0.0 | 0.1 | ? | 3.8% | -9.2% | 2.1%
O=C(/C=C/c1ccc(Cl)cc1)NC(=S)Nc1ccccc1C(=O)O | 0.0 | -7.8 | 9.3% | ? | -0.3% | ?
COc1ccc(N2CCN(C(c3ccc4ncccc4c3)c3nnnn3C(C)(C)C)CC2)cc1 (stereo unspecified) | -3.8 | 1.7 | -17.8% | -5.9% | -18.1% | -5.0%
O=C1C(=O)c2ncccc2-c2cccnc21 | . | . | -37.6% | 5.31µM* | -11.7% | 5.96µM*
COCCCNC(=O)COc1cc2c(c3oc(=O)c(C)c(C)c13)CCC(C)(C)O2 | -6.7 | -2.3 | -9.9% | 2.06µM* | -10.2% | ?
Cc1ccccc1C(=O)N(CCCN(C)C)c1nc2ccc(F)cc2s1 | . | -1.9 | . | . | . | .
CCCCOC(=O)C(C)Oc1ccc2c(=O)c(Oc3ccc(OC)cc3)coc2c1 (stereo unspecified) | . | -5.5 | . | . | . | .
Cc1cc(C(=O)N/N=C/c2ccc(C)o2)c2ccccc2n1 | 51.6 | 0.0 | ? | 1.3µM* | ? | 1.46µM*
CN(C)S(=O)(=O)Oc1cccc(C(=O)Nc2cccc(Cl)c2)c1 | -55.7* | -7.4 | ? | 18.4µM* | -12.4% | 14.6µM*
CC(C)CNC(=O)c1ccc(-c2ccc(F)c(F)c2)c2ccoc12 | -66.4* | 0.0 | . | 18.4µM* | . | ?
O=C(NCCc1cccc(Cl)c1)c1cc([N+](=O)[O-])ccc1Cl | -14.2 | -4.7 | 26.3% | -13.4% | -6.0% | 2.7%
CCCCCCn1c(SCC(=O)c2ccccc2)nc2c1c(=O)n(C)c(=O)n2C | . | 5.1 | . | . | . | .
SMILES | IL-1B inflam inh | LDHA inh | RORg inh | DT40 TDP1 no CPT | Gal4-VP16 FLuc | DT40 TDP1 CPT
Cc1c(O)ccc(NC(=O)/C=C/c2ccccc2)c1C | 0.0 | -3.2 | 34.8% | 14.6µM* | -5.9% | 18.4µM*
Cc1ccc(C)c(N2CCN(CCCNC(=O)Cn3cc4c(n3)CCCCC4)CC2)c1 | ? | -2.2 | 12.6µM* | 6.51µM* | 20µM* | 4.61µM*
COc1ccc(O)c(C2Nc3ccccc3-n3c(-c4ccccc4)c4c(=O)n(C)c(=O)n(C)c4c32)c1 (stereo unspecified) | . | -9.3 | . | 18.4µM* | . | 9.2µM*
COc1ccc([C@H]2CC(=O)C=C(c3ccc(C(F)(F)F)c(C(F)(F)F)c3)C2)cc1OC | -77.8* | 0.4 | . | ? | . | ?
O=C(CCc1nc(-c2ccccc2Cl)no1)NC1CCCCC1 | 9.2 | -6.0 | 10.8% | 20.6µM* | 3.0% | ?
Cc1sc2nc(CN(Cc3ccccc3)C(=O)NC3CCCCC3)[nH]c(=O)c2c1C | ? | 0.7 | . | 18.4µM* | . | 20.6µM*
CCCS(=O)(=O)NCCc1csc2nc(-c3ccc(C)cc3)nn12 | . | 0.7 | . | 23.1µM* | . | ?
CC1CCN(C(=O)c2cc3c(=O)n(C)c4ccccc4c3s2)CC1 | . | 2.4 | . | ? | . | 11.6µM*
C=CCN(CC(F)(F)F)C(=O)c1ccc(NC(=O)NC(C)C)cc1 | . | -1.7 | . | . | . | .
CCOc1ccc(NC(=O)CC2SC(=O)N(c3ccccc3)C2=O)cc1 (stereo unspecified) | -2.1 | 1.9 | ? | 2.91µM* | ? | 1.16µM*
COC(=O)C1=C(C(=O)OC)[C@]2([C@H]3C/C=C\CN[C@@H](Cc4ccccc4)C(=O)N3Cc3ccccc3)C=C[C@H]1O2 | . | . | . | 10µM* | . | ?
CC1=CCC(c2cnc(-c3ccccc3)c(C)c2)NC1c1ccccc1 (stereo unspecified) | . | -20.2 | . | . | . | .
C=CCc1c(C)nc(-c2ccccc2)nc1N/N=C(\C)c1ccccc1 | 5.9 | -5.8 | ? | -18.0% | ? | ?
CCCNC(=O)NC(=O)CN(C)C(C)C1CC1 (stereo unspecified) | . | -12.6 | . | . | . | .
Cc1ccccc1CCNC(=O)C1CC2CCCC(C1)C2=O (stereo unspecified) | . | -3.5 | . | . | . | .
Cc1ccc(C)c(S(=O)(=O)Nc2nc3ccccc3nc2Nc2ccc3c(c2)OCCO3)c1 | . | 6.1 | . | . | . | .
Cc1nn(CC(=O)Nc2ccc3nc(CN4CCCCC4)n(C)c3c2)c(=O)c2ccccc12 | . | -5.8 | . | . | . | .
S=C(NCCCCc1ccccc1)Nc1cccc(Cl)c1Cl | . | -2.2 | . | . | . | .
COc1ccc(C)cc1S(=O)(=O)N1CCN(c2cccc(Cl)c2)CC1 | . | -6.6 | . | ? | . | 20.6µM*
COc1ccc2nc(-c3ccccc3)cc(C(=O)N3CCC3)c2c1 | -17.9 | 0.9 | . | 16.4µM* | . | 23.1µM*
O=c1oc2ccccc2c(N2CCCC2)c1NS(=O)(=O)c1ccc(Cl)s1 | . | -4.1 | . | . | . | .
O=C(NCc1ccc(F)cc1)C1CCN(S(=O)(=O)N2CCCC2)CC1 | 0.5 | 0.4 | 6.4% | 16.4µM* | -0.5% | ?
